What all share (test): DAPPL (digital affinity profiling via proximity ligation, sequencing); 10 mM Tris-HCl pH 7.5, 50 mM NaCl, 1 mM DTT, 4% glycerol, room temperature, 30 min; GST-TFs on glutathione beads, 16-mer random dsDNA library, 0.1% formaldehyde crosslink after washing; high values mean tight binding
For one assay, the target named is T1, FLI1 (Homo sapiens, UniProt Q01543 1-452).
T1 sequence: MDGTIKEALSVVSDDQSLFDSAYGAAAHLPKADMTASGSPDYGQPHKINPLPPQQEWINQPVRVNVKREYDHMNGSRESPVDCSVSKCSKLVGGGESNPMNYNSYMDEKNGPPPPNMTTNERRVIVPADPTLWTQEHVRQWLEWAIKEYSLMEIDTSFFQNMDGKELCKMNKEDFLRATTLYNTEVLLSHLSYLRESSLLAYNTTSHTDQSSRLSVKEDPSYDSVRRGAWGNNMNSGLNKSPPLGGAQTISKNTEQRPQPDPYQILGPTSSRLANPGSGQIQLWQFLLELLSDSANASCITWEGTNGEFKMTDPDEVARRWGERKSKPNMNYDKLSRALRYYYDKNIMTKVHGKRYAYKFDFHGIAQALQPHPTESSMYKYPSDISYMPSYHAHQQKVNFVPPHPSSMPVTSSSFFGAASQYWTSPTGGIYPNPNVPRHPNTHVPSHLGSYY
Particulars: protein: recombinant; tags: N-terminal GST; dsDNA, one strand shown. A digest of the protocol:
(§1)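 Human transcription factors fused to GST were expressed in yeast, captured on glutathione beads, given DNA barcodes and pooled with a GST-only negative control. Pools were incubated with 200 nmole of a 16-mer random double-stranded DNA library in Tris/NaCl/DTT/glycerol buffer at room temperature for 30 min. They were then washed, crosslinked with 0.1% formaldehyde, proximity-ligated (BsaI/T4 ligase, 1 h, 37 °C), PCR-amplified and sequenced on an Illumina NextSeq500. Binding signal is each 6-mer's read frequency for a factor divided by its frequency for the GST control.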

A further assay deals with T2, GABPA (Homo sapiens, UniProt Q06546 1-454).
T2 sequence: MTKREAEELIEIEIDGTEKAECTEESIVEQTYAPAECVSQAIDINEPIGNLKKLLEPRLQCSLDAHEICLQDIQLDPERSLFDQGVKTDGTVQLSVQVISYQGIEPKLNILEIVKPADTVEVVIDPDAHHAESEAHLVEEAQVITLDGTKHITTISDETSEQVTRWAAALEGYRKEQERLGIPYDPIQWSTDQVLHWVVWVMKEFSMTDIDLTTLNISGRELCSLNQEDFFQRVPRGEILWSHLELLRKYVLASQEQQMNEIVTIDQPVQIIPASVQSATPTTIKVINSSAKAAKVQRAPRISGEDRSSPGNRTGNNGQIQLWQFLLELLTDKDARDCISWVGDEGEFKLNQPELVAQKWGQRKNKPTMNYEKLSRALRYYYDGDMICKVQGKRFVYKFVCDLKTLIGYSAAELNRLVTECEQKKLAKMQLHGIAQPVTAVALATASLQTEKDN
Particulars: protein: recombinant; tags: N-terminal GST; dsDNA, one strand shown. The essentials: as §1

Another assay deals with T3, ERG (Homo sapiens, UniProt P11308 1-479).
T3 sequence: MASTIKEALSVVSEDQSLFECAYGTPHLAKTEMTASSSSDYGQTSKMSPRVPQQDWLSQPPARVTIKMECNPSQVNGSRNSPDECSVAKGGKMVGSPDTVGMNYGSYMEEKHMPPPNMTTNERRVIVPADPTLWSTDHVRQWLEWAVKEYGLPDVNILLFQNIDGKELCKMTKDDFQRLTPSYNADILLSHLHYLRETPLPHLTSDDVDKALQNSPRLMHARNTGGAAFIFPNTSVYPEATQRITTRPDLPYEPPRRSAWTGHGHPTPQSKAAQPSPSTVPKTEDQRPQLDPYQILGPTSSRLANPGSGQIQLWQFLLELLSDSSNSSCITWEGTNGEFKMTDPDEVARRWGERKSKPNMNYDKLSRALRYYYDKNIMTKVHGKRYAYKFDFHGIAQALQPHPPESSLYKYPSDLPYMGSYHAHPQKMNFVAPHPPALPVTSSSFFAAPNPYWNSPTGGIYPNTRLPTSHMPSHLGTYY
Particulars: protein: recombinant; tags: N-terminal GST; dsDNA, one strand shown. The essentials:
as §1

For a further assay, the target named is T4, EHF (Homo sapiens, UniProt Q9NZC4 1-300).
T4 sequence: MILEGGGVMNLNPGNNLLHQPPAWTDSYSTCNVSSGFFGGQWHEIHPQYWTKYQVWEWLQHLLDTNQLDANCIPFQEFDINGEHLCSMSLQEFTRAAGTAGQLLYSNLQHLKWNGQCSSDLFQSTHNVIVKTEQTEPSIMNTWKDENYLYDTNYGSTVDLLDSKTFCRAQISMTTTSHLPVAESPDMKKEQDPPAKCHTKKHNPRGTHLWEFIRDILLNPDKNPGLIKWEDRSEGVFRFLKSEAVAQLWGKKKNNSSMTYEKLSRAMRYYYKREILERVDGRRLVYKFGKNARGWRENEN
The conditions noted are these: protein: recombinant; tags: N-terminal GST; dsDNA, one strand shown. The essentials: as §1

In the next assay the target is SPIB (Homo sapiens, UniProt Q01892 1-262). The conditions noted are these: protein: recombinant; tags: N-terminal GST; dsDNA, one strand shown. The essentials:
as §1

The target of the next assay is T5, ELK3 (Homo sapiens, UniProt P41970 1-407).
T5 sequence: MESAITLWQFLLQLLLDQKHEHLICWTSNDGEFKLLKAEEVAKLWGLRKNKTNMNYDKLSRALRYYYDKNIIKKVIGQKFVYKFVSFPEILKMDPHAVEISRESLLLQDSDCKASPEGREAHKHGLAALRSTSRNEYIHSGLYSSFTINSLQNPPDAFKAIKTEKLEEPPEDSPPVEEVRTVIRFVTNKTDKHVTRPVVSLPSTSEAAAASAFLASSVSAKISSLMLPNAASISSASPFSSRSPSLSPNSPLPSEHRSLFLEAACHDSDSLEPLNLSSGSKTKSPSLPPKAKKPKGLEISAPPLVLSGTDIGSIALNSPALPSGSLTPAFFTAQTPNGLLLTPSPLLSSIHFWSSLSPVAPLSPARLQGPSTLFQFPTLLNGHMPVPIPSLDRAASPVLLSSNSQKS
The conditions noted are these: protein: recombinant; tags: N-terminal GST; dsDNA, one strand shown. A digest of the protocol: as §1

For a further assay, the target named is T6, SPIC (Homo sapiens, UniProt Q8N5J4 1-248).
T6 sequence: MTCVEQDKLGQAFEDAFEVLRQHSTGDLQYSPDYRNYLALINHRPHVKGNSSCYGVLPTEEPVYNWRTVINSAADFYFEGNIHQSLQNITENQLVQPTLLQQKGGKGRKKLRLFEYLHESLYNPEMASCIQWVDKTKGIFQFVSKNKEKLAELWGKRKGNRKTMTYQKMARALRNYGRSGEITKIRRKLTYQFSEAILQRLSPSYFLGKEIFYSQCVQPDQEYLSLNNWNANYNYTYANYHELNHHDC
Particulars: protein: recombinant; tags: N-terminal GST; dsDNA, one strand shown. The essentials:
as §1

The next assay addresses ELF4 (Homo sapiens, UniProt Q99607 1-663). Particulars: protein: recombinant; tags: N-terminal GST; dsDNA, one strand shown. The essentials: as §1
The target of the next assay is T7, ELK4 (Homo sapiens, UniProt P28324-2 1-405).
T7 sequence: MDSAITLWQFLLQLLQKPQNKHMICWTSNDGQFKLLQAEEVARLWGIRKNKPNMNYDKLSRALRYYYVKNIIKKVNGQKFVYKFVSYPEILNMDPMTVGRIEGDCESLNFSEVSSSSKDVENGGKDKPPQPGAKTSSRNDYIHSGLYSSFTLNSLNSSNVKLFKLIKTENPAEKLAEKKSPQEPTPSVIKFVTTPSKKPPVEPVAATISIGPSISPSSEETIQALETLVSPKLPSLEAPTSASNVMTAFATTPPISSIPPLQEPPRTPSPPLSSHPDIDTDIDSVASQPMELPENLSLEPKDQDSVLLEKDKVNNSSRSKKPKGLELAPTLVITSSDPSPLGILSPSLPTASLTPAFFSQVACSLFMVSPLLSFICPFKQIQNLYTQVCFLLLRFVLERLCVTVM
Particulars: protein: recombinant; tags: N-terminal GST; dsDNA, one strand shown. A digest of the protocol:
as §1

Another assay concerns the target T8, ERF (Homo sapiens, UniProt P50548 1-548).
T8 sequence: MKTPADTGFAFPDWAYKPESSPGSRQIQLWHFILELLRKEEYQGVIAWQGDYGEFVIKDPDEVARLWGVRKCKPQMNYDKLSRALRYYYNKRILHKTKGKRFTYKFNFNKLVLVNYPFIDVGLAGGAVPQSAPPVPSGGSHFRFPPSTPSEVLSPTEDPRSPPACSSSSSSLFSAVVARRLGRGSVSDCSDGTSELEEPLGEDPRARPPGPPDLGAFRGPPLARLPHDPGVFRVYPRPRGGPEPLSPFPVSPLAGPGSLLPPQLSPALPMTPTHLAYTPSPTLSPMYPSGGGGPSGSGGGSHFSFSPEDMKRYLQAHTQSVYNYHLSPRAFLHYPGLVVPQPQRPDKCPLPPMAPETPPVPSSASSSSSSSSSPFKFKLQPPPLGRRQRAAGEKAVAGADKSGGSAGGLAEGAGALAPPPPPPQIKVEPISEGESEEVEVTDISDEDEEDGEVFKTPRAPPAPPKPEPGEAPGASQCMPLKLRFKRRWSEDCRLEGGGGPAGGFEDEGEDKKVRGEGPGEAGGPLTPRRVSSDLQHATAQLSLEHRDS
The conditions noted are these: protein: recombinant; tags: N-terminal GST; dsDNA, one strand shown. The essentials:
as §1

In another assay the target is T9, ETV3L (Homo sapiens, UniProt Q6ZN32 1-361).
T9 sequence: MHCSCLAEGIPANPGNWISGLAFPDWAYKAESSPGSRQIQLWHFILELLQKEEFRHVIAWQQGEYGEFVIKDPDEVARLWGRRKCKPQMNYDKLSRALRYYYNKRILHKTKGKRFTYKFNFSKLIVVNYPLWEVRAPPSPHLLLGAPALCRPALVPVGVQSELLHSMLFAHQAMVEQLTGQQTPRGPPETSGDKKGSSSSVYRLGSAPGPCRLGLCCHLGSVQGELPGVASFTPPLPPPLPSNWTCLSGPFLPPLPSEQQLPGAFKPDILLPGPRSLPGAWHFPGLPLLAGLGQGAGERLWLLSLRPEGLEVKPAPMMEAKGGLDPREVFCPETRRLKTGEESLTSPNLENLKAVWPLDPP
The conditions noted are these: protein: recombinant; tags: N-terminal GST; dsDNA, one strand shown. A digest of the protocol: as §1

The target of another assay is T10, ETV7 (Homo sapiens, UniProt Q9Y603 1-341).
T10 sequence: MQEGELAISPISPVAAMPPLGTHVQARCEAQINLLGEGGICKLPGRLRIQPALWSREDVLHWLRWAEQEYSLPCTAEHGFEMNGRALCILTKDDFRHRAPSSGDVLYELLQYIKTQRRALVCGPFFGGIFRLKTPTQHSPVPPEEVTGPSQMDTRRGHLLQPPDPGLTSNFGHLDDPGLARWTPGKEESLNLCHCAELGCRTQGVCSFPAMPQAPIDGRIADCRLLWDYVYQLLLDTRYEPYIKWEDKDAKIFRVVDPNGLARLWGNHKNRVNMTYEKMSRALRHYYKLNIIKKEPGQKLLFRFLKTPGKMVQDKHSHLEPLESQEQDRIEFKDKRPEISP
The conditions noted are these: protein: recombinant; tags: N-terminal GST; dsDNA, one strand shown. The essentials:
as §1

In another assay the target is ETV6 (Homo sapiens, UniProt P41212 1-452). Particulars: protein: recombinant; tags: N-terminal GST; dsDNA, one strand shown. The essentials: as §1
Chain of ETV6 (P41212 whole entry): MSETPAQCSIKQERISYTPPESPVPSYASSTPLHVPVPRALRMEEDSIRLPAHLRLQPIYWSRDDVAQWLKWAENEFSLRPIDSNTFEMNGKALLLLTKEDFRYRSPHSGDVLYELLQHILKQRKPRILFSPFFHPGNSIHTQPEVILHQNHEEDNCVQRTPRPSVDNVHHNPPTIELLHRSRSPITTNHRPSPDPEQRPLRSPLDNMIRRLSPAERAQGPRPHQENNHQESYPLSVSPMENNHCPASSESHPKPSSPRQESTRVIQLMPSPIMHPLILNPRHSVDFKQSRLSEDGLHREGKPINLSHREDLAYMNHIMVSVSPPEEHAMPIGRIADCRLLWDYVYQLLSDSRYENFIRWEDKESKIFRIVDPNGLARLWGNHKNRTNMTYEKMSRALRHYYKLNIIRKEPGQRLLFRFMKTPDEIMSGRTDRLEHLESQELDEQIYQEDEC
For a further assay, the target named is ELF1 (Homo sapiens, UniProt P32519 1-619). Particulars: protein: recombinant; tags: N-terminal GST; dsDNA, one strand shown. The essentials: as §1
Chain of ELF1 (P32519 whole entry): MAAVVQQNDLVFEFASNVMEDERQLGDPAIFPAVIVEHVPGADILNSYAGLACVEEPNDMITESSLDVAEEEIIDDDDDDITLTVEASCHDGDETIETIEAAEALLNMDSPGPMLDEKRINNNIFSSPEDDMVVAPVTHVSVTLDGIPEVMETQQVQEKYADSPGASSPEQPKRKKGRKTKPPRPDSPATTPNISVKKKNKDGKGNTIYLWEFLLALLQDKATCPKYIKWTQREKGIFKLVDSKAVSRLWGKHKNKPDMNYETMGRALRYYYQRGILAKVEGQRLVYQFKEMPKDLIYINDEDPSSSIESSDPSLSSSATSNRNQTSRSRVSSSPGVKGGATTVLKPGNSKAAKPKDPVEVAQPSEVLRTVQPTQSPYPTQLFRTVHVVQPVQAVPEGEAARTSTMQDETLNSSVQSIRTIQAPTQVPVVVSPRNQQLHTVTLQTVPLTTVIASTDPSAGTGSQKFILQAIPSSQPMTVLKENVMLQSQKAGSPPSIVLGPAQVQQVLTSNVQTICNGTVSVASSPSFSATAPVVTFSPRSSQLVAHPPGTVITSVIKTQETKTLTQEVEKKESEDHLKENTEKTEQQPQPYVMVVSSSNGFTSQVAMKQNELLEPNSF
For a further assay, the target named is HSF1 (Homo sapiens, UniProt Q00613 1-529). The conditions noted are these: protein: recombinant; tags: N-terminal GST; chain copies: 3; dsDNA, one strand shown. A digest of the protocol:
as §1

The record followed here is PMC7862700, “An all-to-all approach to the identification of sequence-specific readers for epigenetic DNA modifications on cytosine”.

Chain of SPIB (Q01892 whole entry): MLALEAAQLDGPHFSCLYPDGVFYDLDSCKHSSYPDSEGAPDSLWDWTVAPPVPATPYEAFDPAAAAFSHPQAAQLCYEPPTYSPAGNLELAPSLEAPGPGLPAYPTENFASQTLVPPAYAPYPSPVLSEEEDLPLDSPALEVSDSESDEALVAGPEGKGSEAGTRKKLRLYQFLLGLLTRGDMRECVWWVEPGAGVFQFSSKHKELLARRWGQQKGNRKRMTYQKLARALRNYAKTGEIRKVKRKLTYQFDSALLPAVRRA
Chain of ELF4 (Q99607 whole entry): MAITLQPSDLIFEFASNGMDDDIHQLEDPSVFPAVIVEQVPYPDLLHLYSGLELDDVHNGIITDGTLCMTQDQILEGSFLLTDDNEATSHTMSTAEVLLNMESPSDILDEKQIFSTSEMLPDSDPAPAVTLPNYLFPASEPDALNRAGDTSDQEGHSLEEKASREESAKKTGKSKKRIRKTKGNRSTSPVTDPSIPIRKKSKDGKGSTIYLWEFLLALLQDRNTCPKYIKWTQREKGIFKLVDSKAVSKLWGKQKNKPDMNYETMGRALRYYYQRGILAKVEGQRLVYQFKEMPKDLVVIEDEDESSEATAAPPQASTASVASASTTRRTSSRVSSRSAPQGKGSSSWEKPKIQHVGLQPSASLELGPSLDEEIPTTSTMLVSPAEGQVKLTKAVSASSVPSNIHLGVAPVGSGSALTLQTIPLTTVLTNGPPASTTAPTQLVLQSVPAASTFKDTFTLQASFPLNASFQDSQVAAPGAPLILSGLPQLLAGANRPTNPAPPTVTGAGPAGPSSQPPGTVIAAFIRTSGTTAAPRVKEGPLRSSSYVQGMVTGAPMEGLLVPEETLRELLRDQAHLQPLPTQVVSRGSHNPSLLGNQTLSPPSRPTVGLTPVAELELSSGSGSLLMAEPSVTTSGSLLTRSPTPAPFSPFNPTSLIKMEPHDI
Chain of HSF1 (Q00613 whole entry): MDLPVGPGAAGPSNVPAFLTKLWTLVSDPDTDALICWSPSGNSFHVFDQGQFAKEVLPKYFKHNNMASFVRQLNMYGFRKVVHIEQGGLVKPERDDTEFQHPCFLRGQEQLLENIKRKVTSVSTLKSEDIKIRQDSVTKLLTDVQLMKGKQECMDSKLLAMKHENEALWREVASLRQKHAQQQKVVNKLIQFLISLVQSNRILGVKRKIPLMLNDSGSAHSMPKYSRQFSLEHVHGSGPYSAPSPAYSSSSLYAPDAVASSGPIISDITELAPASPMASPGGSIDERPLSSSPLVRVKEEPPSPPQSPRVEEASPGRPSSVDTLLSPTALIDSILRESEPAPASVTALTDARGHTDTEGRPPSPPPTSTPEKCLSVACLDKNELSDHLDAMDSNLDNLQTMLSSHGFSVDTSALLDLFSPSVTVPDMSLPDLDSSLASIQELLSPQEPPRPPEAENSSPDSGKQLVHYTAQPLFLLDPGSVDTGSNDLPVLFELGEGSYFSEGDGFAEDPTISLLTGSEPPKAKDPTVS

Consider GGTAAC, for which the binding signal was 1.1 fold enrichment (6-mer frequency, TF over GST control) in the assay with FLI1; 1.03 fold enrichment (6-mer frequency, TF over GST control) with GABPA; 1.01 fold enrichment (6-mer frequency, TF over GST control) with ERG; 1.09 fold enrichment (6-mer frequency, TF over GST control) in the assay with EHF; 1.02 fold enrichment (6-mer frequency, TF over GST control) with SPIB; 1 fold enrichment (6-mer frequency, TF over GST control) with ELK3. Moreover, the binding signal with SPIC is 1.03 fold enrichment (6-mer frequency, TF over GST control); in the assay with ELF4, 1.01 fold enrichment (6-mer frequency, TF over GST control); with ELK4, 1.03 fold enrichment (6-mer frequency, TF over GST control); with ERF it was 1 fold enrichment (6-mer frequency, TF over GST control); in the assay with ETV3L it was 1 fold enrichment (6-mer frequency, TF over GST control); with ETV7, 1.05 fold enrichment (6-mer frequency, TF over GST control). Moreover, in the assay with ETV6, the binding signal was 1.04 fold enrichment (6-mer frequency, TF over GST control).
For TCGCGT, the binding signal with FLI1 was 1.01 fold enrichment (6-mer frequency, TF over GST control); in the assay with ELF1, 1 fold enrichment (6-mer frequency, TF over GST control); in the assay with EHF it was 1.02 fold enrichment (6-mer frequency, TF over GST control); with SPIB it was 1.01 fold enrichment (6-mer frequency, TF over GST control); in the assay with HSF1, 1.04 fold enrichment (6-mer frequency, TF over GST control); in the assay with ELK4 it was 1.06 fold enrichment (6-mer frequency, TF over GST control).
